PI5P4K alpha inh – PI5P4K alpha (human) kinase inhibition | P48426 | AID 652105 | PI5P4Kalpha enzyme, ADP-Glo luminescence, 60 min; stronger effect = lower value | max response, % | hit rate 1.2% among 330,000; active means max response of -50% or lower; inconclusive means between -30% and -50%; inactive means -30% or higher; further: value at the top dose of about 77 µM
Target sequence (P48426 whole entry, looked up): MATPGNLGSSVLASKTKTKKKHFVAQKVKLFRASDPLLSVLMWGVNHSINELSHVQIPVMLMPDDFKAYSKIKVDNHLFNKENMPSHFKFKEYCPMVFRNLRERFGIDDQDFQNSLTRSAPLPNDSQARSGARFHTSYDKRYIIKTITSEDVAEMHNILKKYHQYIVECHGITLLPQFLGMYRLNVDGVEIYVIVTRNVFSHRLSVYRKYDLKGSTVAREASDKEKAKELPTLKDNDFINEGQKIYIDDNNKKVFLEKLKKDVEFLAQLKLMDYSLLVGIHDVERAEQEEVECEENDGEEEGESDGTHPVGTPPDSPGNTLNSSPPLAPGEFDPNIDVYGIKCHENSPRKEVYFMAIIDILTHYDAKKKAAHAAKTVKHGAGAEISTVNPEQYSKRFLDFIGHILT
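Human PI5P4Kalpha with substrate in 0.038 M HEPES pH 7.4, 0.28 mM EGTA, 0.1% CHAPS, 5% DMSO; reaction started with 5 microM ATP (final), 60 min at room temperature. ADP formed read by ADP-Glo luminescence.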
Pol kappa inh-1 – blocks human DNA polymerase kappa activity; Q9UBT6; purified Pol kappa, fluorescent DNA synthesis assay, 10 min; Potency, µM (titrated, usually from 107 µM), usual class: inhibitors; hit rate 0.53% among 400,000; AID 588579
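Kinetic fluorescence readout at 0 and 10 min followed reaction start with substrate at 50 nM final. Beforehand, enzyme (10 nM Pol kappa) stood 15 min with compound at room temperature; buffer-only wells were negative controls.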
Pol iota inh – blocks human DNA polymerase iota activity; Potency, µM (top dose mostly 115 µM), most hits filed as inhibitors; Pol iota fluorescent replication assay, 10 min; hit rate 1% among 390,000; Q9UNA4
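Fluorescent replication assay read twice, at 0 min and 10 min after adding 50 nM (final) substrate. Enzyme (10 nM) and compounds were first incubated 15 min at room temperature; enzyme-free buffer wells were negative controls.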
WRN inhibitor – blocks human WRN helicase; Q14191; WRN helicase unwinding, fluorescent forked duplex, kinetic; Potency, µM (top dose mostly 114 µM), actives largely listed as inhibitors; hit rate 0.46% among 360,000; AID 651768; further: nearly all actives have a fitted effect of over 55% in size
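Primary qHTS, 1536-well format. 20 nM WRN + compound, 15 min RT; start with 100 nM forked fluorophore/quencher duplex, 2 mM ATP (final); kinetic read ex 525/em 598 nm.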
Pol beta inh – blocks human DNA polymerase beta activity. hit rate 1.3% among 340,000. AID 485314. P06746. Potency, µM (top dose mostly 114 µM), hits mostly inhibitors. Pol beta primer extension/strand displacement, fluorescence kinetic
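Enzyme-only controls used 10 nM Pol beta; buffer lacking enzyme served as negative control. Compound preincubated 15 min, then 50 nM substrate added; 0 and 10 min reads at room temperature.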
Pol eta inh-1 – blocks human DNA polymerase eta activity; AID 588591; Q9Y253; hit rate 1.2% among 390,000; recombinant Pol eta, fluorescent DNA replication assay; Potency, µM (titrated, usually from 114 µM), actives largely listed as inhibitors
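Fluorescent replication assay: 50 nM final substrate added after a 15 min room-temperature compound preincubation with 10 nM enzyme. Signal taken at 0 min and again at 10 min.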
TbPGK inh – blocks T. brucei phosphoglycerate kinase | shares compounds with Pol kappa inh-1 | TbPGK coupled GAPDH assay, Kinase-Glo luminescence | Potency, µM (series often up to 57.5 µM), actives largely listed as inhibitors | hit rate 79% among 500; further: nearly all actives have a fitted effect of over 65% in size
Pol iota confirm – Confirm cherry-picked inhibitors of human polymerase iota. AID 720496. hit rate 77% among 1,500. shares compounds with Pol kappa inh-1. Pol iota primer extension, TAMRA/BHQ fluorescence. Potency, µM, most hits filed as inhibitors
GALK confirm – confirmation of human galactokinase (GALK) inhibitors | shares compounds with Pol eta inh-1 | purified GALK, Kinase-Glo ATP depletion luminescence | Potency, µM (titrated, usually from 115 µM), most hits filed as inhibitors | hit rate 70% among 150
GALK redox cs – generates H2O2 by redox cycling, flagging GALK artifacts; shares compounds with Pol eta inh-1; Phenol red-HRP H2O2 redox cycling, absorbance 600 nm; Potency, µM (highest dose often 115 µM), usual class: inhibitors; hit rate 40% among 150; AID 2035
HEK293 tox – reduces HEK-293 cell viability in GALK counter-screen; shares compounds with Pol eta inh-1; HEK-293 viability, ATP luminescence (CellTiter-Glo), 24/48 h; Potency, µM (top dose mostly 46.1 µM), most hits filed as inhibitors; hit rate 10% among 170; AID 2547
Pol kappa inh-2 – confirmation of human DNA polymerase kappa inhibitors; shares compounds with Pol eta inh-1; purified Pol-kappa, fluorescent strand-displacement substrate; Potency, µM, hits mostly inhibitors; hit rate 76% among 920; AID 720501
Pol eta inh-2 – Pol eta (human) inhibition, cherry-pick confirmation | hit rate 64% among 2,600 | Potency, µM, usual class: inhibitors | Pol eta primer extension, TAMRA/BHQ fluorescence, 10 min | shares compounds with Pol eta inh-1
Each line names hits and unclear results; the compound was inactive in the other large screens (follow-up assays come after a bar, where shown). Sampled rows, rich in hits. Any-hit rate of the full collection: about 2.8%. Unless noted, the call rests on the fitted dose curve; in most records, active means well fitted curve in the direction sought with a large enough effect; inconclusive means small, poorly fitted or top-dose-only effect, or another doubt; inactive means no such curve, though single readings can be large; an effect the other way counts as inactive or inconclusive.

Cc1ccc(C)c(N2CCN(C(=O)c3c4c(nc5ccccc35)C(=O)N(C3CCCCC3)C4)CC2)c1	none (no result: PI5P4K alpha inh, WRN inhibitor)
CC1=C/C(=C\c2ccc(Br)o2)C(=O)O1	PI5P4K alpha inh inconclusive, Pol kappa inh-1 25µM, Pol iota inh 10µM, WRN inhibitor 20µM, Pol beta inh 6.3µM, Pol eta inh-1 2.2µM | TbPGK inh 3.7µM | Pol iota confirm 17 | Pol kappa inh-2 17 | Pol eta inh-2 11
C[C@H]1O[C@@H](n2cc(F)c(=O)[nH]c2=O)[C@H](O)[C@H]1O	none (no result: PI5P4K alpha inh, Pol iota inh, WRN inhibitor, Pol beta inh, Pol eta inh-1)
O=C1C=C(Nc2ccccc2C(=O)O)c2ccccc2C1=O	PI5P4K alpha inh inconclusive, Pol iota inh 17.8µM, Pol beta inh inconclusive, Pol eta inh-1 28.2µM | Pol iota confirm 67 | Pol eta inh-2 37.9
C=Cc1c(C)c2cc3[nH]c(cc4nc(cc5nc(cc1[nH]2)C(C)=C5CCC(=O)O)C(CCC(=O)O)=C4C)c(C)c3C=C	PI5P4K alpha inh -50.8, Pol kappa inh-1 9.47µM, Pol iota inh 10µM, WRN inhibitor 35.5µM, Pol beta inh 1.41µM, Pol eta inh-1 4.47µM | TbPGK inh 0.231µM | Pol iota confirm 2.99 | Pol eta inh-2 2.69
O=C(COC(=O)c1ccc(O)cc1O)Nc1ncc(Cl)cc1Cl	Pol eta inh-1 inconclusive (no result: Pol beta inh) | Pol eta inh-2 inconclusive
Cc1cccc(NC(=O)Cn2c(O)c(N=NC(=O)c3ccccc3O)c3ccccc32)c1	WRN inhibitor inconclusive, Pol beta inh 16µM, Pol eta inh-1 45µM | Pol iota confirm 47 | Pol eta inh-2 inconclusive
O=C1CC(c2ccco2)CC(O)=C1C=Nc1cc(Cl)ccc1Cl (stereo unspecified)	PI5P4K alpha inh inconclusive, Pol kappa inh-1 inconclusive, Pol iota inh 22.4µM, WRN inhibitor inconclusive, Pol beta inh 39.8µM, Pol eta inh-1 inconclusive | Pol iota confirm 67 | Pol kappa inh-2 75.2 | Pol eta inh-2 60.1
c1ccc(Sc2ccncc2)cc1	none (no result: Pol kappa inh-1, Pol iota inh, Pol beta inh)
O=c1c2cc(-c3ccccc3)sc2ncn1/N=C/c1ccco1	Pol iota inh inconclusive
Clc1cnc(Nc2cccnc2)c(Cl)c1	none
Cc1nnc(SCC2=C(C(=O)O)N3C(=O)C(NC(=O)Cn4nc(C(F)F)cc4C)C3SC2)s1 (stereo unspecified)	Pol kappa inh-1 inconclusive, Pol iota inh 16µM, Pol beta inh inconclusive, Pol eta inh-1 8.9µM | TbPGK inh inconclusive | Pol eta inh-2 27
C=C(C)C(=O)Nc1cccc(C2=NOC3(C2)C[C@@H](C(N)=O)N(C(=O)/C=C/C=C/C)C3)c1 (stereo partly specified)	PI5P4K alpha inh -50.3, Pol kappa inh-1 28.2µM, Pol iota inh 22.4µM, WRN inhibitor inconclusive, Pol beta inh 2.51µM, Pol eta inh-1 3.16µM | TbPGK inh 0.73µM | Pol iota confirm inconclusive | Pol eta inh-2 16.9
Cc1c(Cl)cccc1NS(=O)(=O)c1ccc2c(c1)C1C=CCC1C(c1ccc(C(=O)O)cc1)N2 (stereo unspecified)	PI5P4K alpha inh -102, Pol kappa inh-1 2.8µM, Pol iota inh inconclusive, WRN inhibitor 32µM, Pol beta inh 22µM, Pol eta inh-1 2µM | Pol iota confirm 38 | Pol eta inh-2 6.7
Cc1cc(C(=O)COC(=O)/C=C/c2ccco2)c(C)n1C	Pol iota inh inconclusive (no result: Pol beta inh)
Cc1ccc(Sc2ccc(/C=C3/C(=O)NN(c4ccccc4)C3=O)o2)cc1	PI5P4K alpha inh inconclusive, Pol kappa inh-1 inconclusive, Pol beta inh inconclusive, Pol eta inh-1 22µM | Pol iota confirm 67 | Pol kappa inh-2 24 | Pol eta inh-2 inconclusive
CCc1nn2c(=O)cc(COc3ccc(/C=C4\C(=N)N5N=C(CC(C)C)SC5=NC4=O)cc3)nc2s1	Pol iota inh inconclusive, Pol beta inh inconclusive, Pol eta inh-1 inconclusive | Pol iota confirm 75 | Pol eta inh-2 76
CCOC(=O)c1cccc(NC(=O)c2cc3cc4cc(OC)ccc4nc3s2)c1	Pol beta inh inconclusive, Pol eta inh-1 inconclusive (no result: PI5P4K alpha inh, WRN inhibitor) | Pol iota confirm inconclusive | Pol kappa inh-2 19 | Pol eta inh-2 inconclusive
CCOc1ccc(Cc2c(C)[nH]c3ccc(C(=O)O)cc3c2=S)cc1	Pol kappa inh-1 inconclusive, Pol iota inh inconclusive, WRN inhibitor inconclusive, Pol beta inh inconclusive, Pol eta inh-1 50µM | Pol eta inh-2 inconclusive
Cc1cc(C(=O)NCc2ccc(C(=O)O)o2)c(C)o1	Pol kappa inh-1 31.6µM, Pol iota inh 20µM, Pol beta inh 28.2µM, Pol eta inh-1 3.98µM (no result: PI5P4K alpha inh) | TbPGK inh inconclusive | Pol iota confirm 26.7 | Pol eta inh-2 6.75
CC(C)[C@H](NC(=O)C1CC(=O)N(c2ccc3c(c2)OCO3)C1)C(=O)NC1CCCC1 (stereo partly specified)	Pol beta inh inconclusive, Pol eta inh-1 31.6µM | Pol iota confirm inconclusive | Pol eta inh-2 75.7
O=C1NC(c2cccc3ccccc23)Nc2ccccc21 (stereo unspecified)	none (no result: Pol beta inh)
O=c1cc(O)nc(SCc2ccccc2)n1-c1ccccc1	Pol kappa inh-1 inconclusive, Pol iota inh inconclusive
Cc1ccc(N2C(=O)c3ccccc3C2C(=O)c2ccc(O)cc2O)cc1 (stereo unspecified)	PI5P4K alpha inh -65.7, Pol kappa inh-1 11.2µM, Pol iota inh 11.2µM, WRN inhibitor inconclusive, Pol beta inh 35.5µM, Pol eta inh-1 79.4µM | Pol iota confirm 18.9 | Pol eta inh-2 30.1

Source: PubChem
